Measurements published in PubChem BioAssay AID1159580 (chemical genetic matrix, 2015).
The campaign covered roughly 5,500 compounds. About 2,000 (36%) were called active. About 18% were inconclusive and are not listed. The list shows a part of the results. A number with no mark means an inactive call. Cut-off read from the data, not from the text of the source: active = normalized growth mostly below about 0.91 (no sharp cut-off); inconclusive = no clear call, values can overlap the other calls; inactive = mostly above about 0.92.

Test: chemical genetic growth profiling, strain panel (AID 1159580);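 note: tested at 20 µM; growth read once vehicle control cultures reached saturation at 30 °C; 1 = growth at the plate median or of vehicle wells; lower values mean less growth of the strain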
Details: growth OD
[1] = S. cerevisiae deletion strains, locus YAL013W, strain DEP1, hits give low values
[2] = S. cerevisiae deletion strains, locus YBR229C, strain ROT2, hits give low values
[3] = S. cerevisiae deletion strains, locus YDL101C, strain DUN1, hits give low values
[4] = S. cerevisiae deletion strains, locus YDR150W, strain NUM1, hits give low values
[5] = S. cerevisiae deletion strains, locus YEL061C, strain CIN8, hits give low values
[6] = S. cerevisiae deletion strains, locus YGR078C, strain PAC10, hits give low values
[7] = S. cerevisiae deletion strains, locus YHR030C, strain SLT2, hits give low values
[8] = S. cerevisiae deletion strains, locus YHR087W, strain rtc3, hits give low values
[9] = S. cerevisiae deletion strains, locus YJR043C, strain POL32, hits give low values
[10] = S. cerevisiae deletion strains, locus YJR075W, strain HOC1, hits give low values
[11] = S. cerevisiae deletion strains, locus YLR039C, strain RIC1, hits give low values
[12] = S. cerevisiae deletion strains, locus YLR058C, strain SHM2 (second series), hits give low values
[13] = S. cerevisiae deletion strains, locus YLR085C, strain ARP6, hits give low values
[14] = S. cerevisiae deletion strains, locus YLR262C, strain YPT6, hits give low values
[15] = S. cerevisiae deletion strains, locus YML094W, strain GIM5, hits give low values
[16] = S. cerevisiae deletion strains, locus YMR219W, strain ESC1, hits give low values
[17] = S. cerevisiae deletion strains, locus YMR263W, strain SAP30, hits give low values
[18] = S. cerevisiae deletion strains, locus YNL128W, strain TEP1, hits give low values
[19] = S. cerevisiae deletion strains, locus YNL153C, strain GIM3, hits give low values
[20] = S. cerevisiae deletion strains, locus YNL298W, strain CLA4 (second series), hits give low values
[21] = S. cerevisiae deletion strains, locus YNL322C, strain KRE1, hits give low values
[22] = S. cerevisiae deletion strains, locus YNR030W, strain Alg12, hits give low values
[23] = S. cerevisiae deletion strains, locus YPL055C, strain LGE1, hits give low values
[24] = S. cerevisiae deletion strains, locus YPL241C, strain CIN2, hits give low values
[25] = S. cerevisiae deletion strains, locus YPR135W, strain CTF4, hits give low values

COc1ccc(-n2c(-c3ccc(C)cc3)csc2=N)cc1
normalized growth [1]: 0.996 | normalized growth [2]: 1 | normalized growth [3]: 1 | normalized growth [4]: 1.02 | normalized growth [5]: 0.97 | normalized growth [6]: 1 | normalized growth [7]: 1.05 | normalized growth [8]: 0.995 | normalized growth (S. cerevisiae deletion strains, locus YJL187C, strain SWE1, hits give low values): 0.985 | normalized growth [9]: 1.01 | normalized growth [10]: 1.01 | normalized growth [11]: 1.01 | normalized growth [12]: 1 | normalized growth [13]: 0.918 | normalized growth [14]: 1 | normalized growth [15]: 0.996 | normalized growth [16]: 1.01 | normalized growth [17]: 1.03 | normalized growth (S. cerevisiae deletion strains, locus YMR307W, strain GAS1, hits give low values): 1.03 | normalized growth [18]: 0.992 | normalized growth [19]: 1.03 | normalized growth [20]: 0.983 | normalized growth [21]: 1 | normalized growth [22]: 0.988 | normalized growth [23]: 1.03 | normalized growth [24]: 1.01 | normalized growth [25]: 1.24 | normalized growth (S. cerevisiae strains, strain wild type, hits give low values): 0.994

COc1ccc(-c2ccc(C=C(C#N)C#N)s2)cc1
normalized growth [1]: 0.946 | normalized growth [2]: 0.918 (active) | normalized growth (S. cerevisiae deletion strains, locus YCL061C, strain MRC1, hits give low values): 0.95 | normalized growth [3]: 0.95 | normalized growth [4]: 0.967 | normalized growth [5]: 0.922 | normalized growth [6]: 0.925 (active) | normalized growth [7]: 0.943 | normalized growth [8]: 0.939 | normalized growth [9]: 0.958 | normalized growth [10]: 1.01 | normalized growth [11]: 0.757 (active) | normalized growth [12]: 0.971 | normalized growth [13]: 0.912 | normalized growth [14]: 0.832 | normalized growth [15]: 0.899 | normalized growth [16]: 0.969 | normalized growth [17]: 0.974 | normalized growth [18]: 0.977 | normalized growth [19]: 0.938 | normalized growth [20]: 0.895 | normalized growth [21]: 0.964 | normalized growth [22]: 0.903 | normalized growth [23]: 0.932 | normalized growth [24]: 1.07 | normalized growth [25]: 0.948
